Compound activity: PubChem BioAssay, Broad Institute
Wnt bcat act = activates Wnt/beta-catenin signaling in a reporter cell assay; activator, plate reader; activation, % at 9.35 µM; 300,000 tested, 1.2% active; in the data active = activation above about 30%, passing the limit was not always enough; inconclusive = no clear call, values can overlap the other calls;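 note: 0% = neutral control wells and 100% = positive control wells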
Vif inh = blocks HIV Vif function; HEK293T cells, Vif self-association by quenched fluorescence, imaging, 24 h; inhibition, % at 7.49 µM; 340,000 tested, 0.35% active; in the data active = inhibition above about 50%, passing the limit was not always enough; inconclusive = no clear call, values can overlap the other calls; inactive = below about 31%
MITF act = increases MITF-driven TRPM1 promoter luciferase signal | SK-MEL-5 TRPM1-promoter luciferase, 24 h; % of positive control, neutral wells = 0 | activation, % at 12.5 µM | 300,000 tested, 0.75% active | AID 588334;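 active = mean activation of at least 80% with every replicate also reaching 80%; inconclusive = mean reaches 80% but some replicate falls short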;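 note: 0% = neutral control wells and 100% = parthenolide positive control wells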
PfHsp90 yeast 2 = inhibits growth of yeast expressing Plasmodium falciparum Hsp90. S. cerevisiae expressing PfHsp90, BacTiter-Glo ATP, 48 h; yeast lacking PDR1 and PDR3 efflux regulators. inhibition, % at 9.4 µM. 310,000 tested, 0.32% active;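 active = every replicate shows inhibition above about 80%, whatever the replicate mean, limit read from the data; inconclusive = mean inhibition reaches the set limit but some replicate falls short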;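 note: 0% = DMSO neutral controls and 100% = 20 µM radicicol positive controls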
esBAF inh = SWI/SNF esBAF complex inhibition; 350,000 tested, 2% active; mouse ES cells, Bmi1-luciferase knock-in reporter, 24 h; 100% = twice the neutral-well signal; reporter increase, % at 12.5 µM; in the data active = activation above about 40%; inconclusive = no clear call, values can overlap the other calls;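 note: 0% = median of the plate's neutral control wells and 100% = double that signal; a rise in the Bmi1 reporter signal indicates esBAF inhibition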
N-glyco inh = N-linked glycosylation inhibition. D54 ERlucT glycosylation luciferase reporter, 24 h; percent of 100 nM tunicamycin response. 360,000 tested, 0.23% active. reporter increase, % at 12.5 µM;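 active = mean luciferase reporter signal, scaled so untreated is 0 and the glycosylation-blocking control 100, at or above a set limit in every replicate; inconclusive = mean reaches the limit but not every replicate does; inactive = mean below the limit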;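 note: luciferase carries N-glycosylation sites so blocking glycosylation raises the light; 0% = median of neutral control wells and 100% = median of 100 nM tunicamycin wells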
Numbers without * were called inactive; u = inconclusive; x = not tested or not shown. Rows were chosen to be rich in hits. Some 3% of all compounds tested hit in one or more screens of this group.

SMILES	Wnt bcat act	Vif inh	MITF act	PfHsp90 yeast 2	esBAF inh	N-glyco inh
O=c1nc2c(-c3ccccc3F)n[nH]n2c2ccccc12	35.9*	-2.7	x	2.5	21.8	0.5
c1ccc2c(-c3nnc(SCc4cn5ccccc5n4)o3)c[nH]c2c1	x	2.9	32.3	-8.8	24.0	0.2
Cc1nc2c3cc(F)ccc3n(CCN3CCCCC3)c2s1	1.8	10.9	-14.9	x	-9.7	31.9*
Cc1sc(NC(=O)c2ccc(Cl)s2)c(C(N)=O)c1C	42.2*	-0.4	31.1	-17.7	30.1	-4.7
O=C(CCNS(=O)(=O)c1ccccc1C(F)(F)F)NCC(c1ccco1)N1CCCCC1 (stereo unspecified)	1.4	-1.5	-0.5	-9.2	x	-2.8
Oc1[nH]c2ccccc2c1C=Nc1ccccc1	45.2*	-5.4	u	-15.2	u	3.3
Nc1ccc(NC(=O)Nc2ccc(N)cc2)cc1	3.3	-5.0	17.6	3.4	15.1	-0.7
CN(C)CC(=O)N[C@H]1C=C[C@@H](CC(=O)NCCN2CCCCC2)O[C@@H]1CO	x	x	x	x	-1.1	x
CCCN1CCC(=O)N([C@H](CSc2ccc(C)cc2)CC(C)C)CC1	29.6	-1.6	98.4*	9.4	46.3*	-4.9
Cc1ccc(OCC(=O)Nc2ccc(F)cc2)c([N+](=O)[O-])n1	12.1	-0.1	104.0*	16.6	x	-0.2
CCOC(=O)c1cnc(-c2ccccc2)nc1N	-0.6	x	40.4	7.2	24.0	-2.6
O=C(/C=C/c1cn(-c2ccccc2)nc1-c1cccnc1)c1ccco1	17.9	4.3	-12.3	x	x	31.8*
O=c1cc(OCc2ccccc2)cc[nH]1	0.3	-3.4	1.0	-2.1	1.2	3.4
CCc1nc2c(OCc3ccccc3)cccn2c1N(C)C(=O)COc1ccccc1	-1.6	-10.1	x	x	4.6	-1.6
O=C(Nc1ccc(Cl)cn1)c1ccc2nccnc2c1	37.0*	3.6	125.7*	-5.5	x	-1.8
C[C@H]1CN([C@@H](C)CO)C(=O)Cc2cc(NC(=O)CCC(F)(F)F)ccc2O[C@H]1CN(C)S(=O)(=O)c1ccc(Cl)cc1	-12.4	-4.3	-31.4	x	-0.3	32.4*
COc1ccc(C(CNC(=O)c2cccn2C)N2CCOCC2)cc1 (stereo unspecified)	18.2	-5.6	44.2	13.9	56.6*	0.9
O=C(Nc1ccc(Cl)cc1)Nc1cccc2nsnc12	u	-5.9	24.7	12.1	91.3*	-5.2
O=C(C[C@H]1C[C@H]2c3cc(NC(=O)Nc4ccccc4F)ccc3O[C@H]2[C@@H](CO)O1)NCc1ccncc1	x	x	x	x	-2.5	x
Cc1ccc(S(=O)(=O)NCCC(=O)OCc2ccc([N+](=O)[O-])cc2)cc1C	0.9	-5.8	7.3	-7.0	x	0.0
CC(=O)c1ccc(Nc2nc(N3CCOCC3)nc(N3CCOCC3)n2)cc1	-2.1	2.0	27.6	-14.2	44.0*	-1.2
O=C(NCCc1ccccc1)c1c(O)c2ccccc2[nH]c1=O	4.6	5.0	38.3	-6.3	50.2*	2.9
C/C=C/c1ccc([C@@H]2[C@@H](CN(C)C(=O)NC3CCCC3)N(C(C)=O)[C@H]2CO)cc1	x	x	x	x	-0.6	x
COc1ccc(CNC(=O)COc2cc(O)c3c(c2)OC(C)(C)CC3=O)cc1	0.2	-6.2	6.6	-8.3	8.8	-3.1
Cc1ccc(OCCOc2cccc(Br)c2)c([N+](=O)[O-])n1	x	0.2	103.0*	-3.9	x	2.7
SMILES	Wnt bcat act	Vif inh	MITF act	PfHsp90 yeast 2	esBAF inh	N-glyco inh
CCOC(=O)Cc1csc(/N=C/c2c(O)n(-c3ccc(C)c(C)c3)c(=O)c3ccccc23)n1	x	2.6	-64.9	-20.4	x	71.5*
COC(=O)c1ccc(/C=C(\C#N)c2ccccn2)cc1	10.4	7.3	107.4*	14.8	101.7*	2.8
Cc1cccc(OCCn2c(=O)n(C)c3ccccc32)c1	u	-11.7	67.0	15.9	78.0*	-3.7
O=C(c1ccc(Br)cc1)c1coc2ccc(O)cc12	40.2*	-9.3	u	1.5	x	-5.2
CN(C)c1ccc(C(=S)N2CCN(c3ccccc3)CC2)cc1	0.6	10.5	9.3	-0.1	x	-1.6
O=C(Nc1ccc(F)cc1)c1cc(-c2ccccc2)no1	35.3*	22.4	24.3	17.6	x	1.0
CCc1nonc1NC(=O)c1oc2ccc(Br)cc2c1C	2.9	4.5	25.2	-34.4	-1.0	-1.6
COc1cc(NC(=O)CC(C)C)ccc1NC(=O)c1ccco1	-1.5	-4.8	70.1	-8.9	22.8	1.3
O=C(N/N=C/c1ccncc1)c1ccccn1	4.6	-6.6	63.6	5.5	13.6	-1.2
CCOc1ccccc1N1Cc2ccccc2C1	-10.3	18.5	-8.0	2.9	-4.3	-0.4
CCCCN(C)C(=O)c1nc2ccccn2c1CN1CCSCC1	1.0	12.6	3.4	-7.1	-0.7	1.5
C[C@@H]1CCCCO[C@@H](CN(C)C(=O)CCC(F)(F)F)[C@@H](C)CN([C@H](C)CO)C(=O)c2cc(NS(=O)(=O)c3cccs3)ccc2O1	-5.2	x	x	x	-7.2	x
COc1ccc(NC(=O)N(C)C[C@H]2Oc3ccc(NC(=O)Cn4cnnn4)cc3CC(=O)N([C@H](C)CO)C[C@H]2C)cc1	x	x	x	x	-0.2	x
COc1ccc(C(C[N+](=O)[O-])c2c(C)[nH]n(-c3ccccc3)c2=O)cc1 (stereo unspecified)	0.9	-0.5	-16.0	116.7*	-8.4	4.8
CSc1ncccc1C(=O)OCC(=O)c1ccc(C)s1	16.1	25.8	10.1	x	57.6*	-1.3
Cc1ccc2c(c1)C(=O)N1[C@H]3c4cc(Br)ccc4OC[C@@H]3[C@H](c3ccccc3)[C@]1(C)C(=O)N2	-7.9	-0.9	3.0	-47.1	-9.9	26.7*
COc1ccccc1N1CCN(C(=O)CCCNC(=O)Cn2cnc3sc(C)c(C)c3c2=O)CC1	5.4	-6.7	-7.7	-8.6	-11.3	-2.8
COc1ccc(NC(=O)Nc2ccc3c(c2)C(=O)N([C@@H](C)CO)C[C@@H](C)[C@H](CN(C)C(=O)NC(C)C)O3)cc1	x	x	x	x	7.2	x
CCOC(=O)c1cc2occc2n1CC(=O)N1CCOCC1	x	59.7*	0.2	25.2	-7.4	-1.3
CCOC(=O)c1ccc2[nH]c(C)c(C)c2c1	x	-1.5	36.4	5.3	58.5*	0.5
CC(=O)OCC1=C(C(=O)O)N2C(=O)C(NC(=O)c3ccc(COc4c(C)cccc4Cl)o3)C2SC1 (stereo unspecified)	0.6	0.4	3.3	-6.8	-1.3	0.3
COc1ccc(C(=O)N2CCN(c3ccc(N4CCOCC4)nn3)CC2)cc1OC	0.4	3.2	0.5	0.8	4.0	1.5
O=C(c1cc(=O)[nH]c2ccccc12)N1CCN(c2ccc([N+](=O)[O-])cc2)CC1	38.9*	0.5	-12.9	10.4	-2.4	0.8
CC1CCN(c2ccc3c(c2)S(=O)(=O)c2ccccc2C3=O)CC1	52.2*	6.2	85.6*	-79.1	52.7*	-5.9
COc1cccc(OCc2cc(C(=O)N(Cc3nccn3C)C(C)C)no2)c1	-1.3	-4.0	7.4	-6.9	3.3	0.6
O=c1cc(-c2ccco2)oc2ccc(Cl)cc12	x	8.9	49.2	-29.4	20.1	1.6
c1csc(-c2cnc3ccccc3n2)c1	55.3*	0.7	x	15.8	x	-1.9
